Results on 109 molecules are retold here after ChEMBL document CHEMBL3988442, “University of Dundee, Small-Polar-MMV Screening Library” (2021).

About 300 (0.45%) of roughly 67,000 compounds showed an effect of 50% or more. What follows is part of a selection rich in strong results, with near analogues and random picks from the rest.

In the test the target is Polyketide synthase Pks13 (Mycobacterium tuberculosis (strain ATCC 25618 / H37Rv)) (UniProt I6X8D2). Briefly: Mycobacterium tuberculosis Polyketide synthase 13 Thioesterase (PKS13). Conditions: 30 µM. It counts as functional. Set-up: scale not given: in the data most compounds retested in dose-response had high values.
Polyketide synthase Pks13 (Mycobacterium tuberculosis (strain ATCC 25618 / H37Rv)), sequence (I6X8D2 whole entry): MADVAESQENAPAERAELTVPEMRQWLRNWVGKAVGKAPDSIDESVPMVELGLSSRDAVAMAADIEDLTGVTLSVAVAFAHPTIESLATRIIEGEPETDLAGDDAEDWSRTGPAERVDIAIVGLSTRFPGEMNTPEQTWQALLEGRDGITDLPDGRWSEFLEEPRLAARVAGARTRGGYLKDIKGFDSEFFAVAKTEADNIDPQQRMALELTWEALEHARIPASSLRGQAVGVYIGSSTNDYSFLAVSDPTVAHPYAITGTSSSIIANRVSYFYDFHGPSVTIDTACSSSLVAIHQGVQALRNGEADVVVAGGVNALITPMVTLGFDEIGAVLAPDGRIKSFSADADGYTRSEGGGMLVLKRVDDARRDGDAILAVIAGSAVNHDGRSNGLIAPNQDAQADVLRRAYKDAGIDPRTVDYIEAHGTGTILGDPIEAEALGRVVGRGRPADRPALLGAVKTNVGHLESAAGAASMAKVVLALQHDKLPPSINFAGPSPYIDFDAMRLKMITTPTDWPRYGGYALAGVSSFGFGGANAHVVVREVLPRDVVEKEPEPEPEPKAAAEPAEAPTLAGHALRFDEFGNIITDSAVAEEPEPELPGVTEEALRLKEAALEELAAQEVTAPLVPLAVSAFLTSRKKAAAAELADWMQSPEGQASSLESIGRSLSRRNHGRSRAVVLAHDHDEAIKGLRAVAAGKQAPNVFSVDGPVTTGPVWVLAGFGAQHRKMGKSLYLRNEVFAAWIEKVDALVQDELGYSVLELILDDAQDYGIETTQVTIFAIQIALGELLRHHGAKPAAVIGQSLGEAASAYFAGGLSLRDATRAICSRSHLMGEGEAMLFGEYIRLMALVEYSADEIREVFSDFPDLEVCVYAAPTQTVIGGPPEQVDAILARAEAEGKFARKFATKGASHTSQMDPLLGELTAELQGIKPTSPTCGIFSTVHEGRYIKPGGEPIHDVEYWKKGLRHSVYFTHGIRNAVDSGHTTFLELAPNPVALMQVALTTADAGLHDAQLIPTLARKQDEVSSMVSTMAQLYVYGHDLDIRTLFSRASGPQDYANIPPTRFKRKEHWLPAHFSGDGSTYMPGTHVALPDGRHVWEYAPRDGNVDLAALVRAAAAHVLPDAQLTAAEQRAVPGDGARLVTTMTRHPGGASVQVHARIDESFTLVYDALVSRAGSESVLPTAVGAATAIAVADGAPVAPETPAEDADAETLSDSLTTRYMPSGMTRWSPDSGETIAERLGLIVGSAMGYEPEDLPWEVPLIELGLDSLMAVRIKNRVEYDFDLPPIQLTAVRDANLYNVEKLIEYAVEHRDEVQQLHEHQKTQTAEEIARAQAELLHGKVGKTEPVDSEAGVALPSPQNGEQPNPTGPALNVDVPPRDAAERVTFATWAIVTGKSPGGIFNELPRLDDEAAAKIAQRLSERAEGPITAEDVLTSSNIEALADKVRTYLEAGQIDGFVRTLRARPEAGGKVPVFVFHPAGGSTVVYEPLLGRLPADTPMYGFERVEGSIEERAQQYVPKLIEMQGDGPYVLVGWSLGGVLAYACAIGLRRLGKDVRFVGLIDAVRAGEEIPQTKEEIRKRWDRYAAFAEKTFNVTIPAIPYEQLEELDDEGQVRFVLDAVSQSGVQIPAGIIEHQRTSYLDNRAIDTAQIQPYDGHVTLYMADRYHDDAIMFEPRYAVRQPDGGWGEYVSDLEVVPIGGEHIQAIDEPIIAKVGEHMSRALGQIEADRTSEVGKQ
For the molecule `COCCN1C(=O)C[C@H]2[C@H]1CCN2Cc1cccc(C#N)c1`, the Percent Effect is -24.2%.

Take `COc1cnc(N2CC(N3CCOCC3)C2)nc1-c1ccnn1C`: the Percent Effect was determined as 54.8%. The figure for `Cc1ccsc1CN1CC[C@H]2OCC[C@@]2(C(=O)N2CCCO2)C1` is -17.7%; for `CS(=O)(=O)NCc1cc(-c2cc(F)cc(F)c2)nc(N2CCCC2)n1` it is 22.1%. The result for `CCCN1CCN(C(=O)c2ccc(Cl)cn2)[C@H]2CS(=O)(=O)C[C@H]21` reads 5.71%; that for `CCCc1ccc(CN2C[C@H]3C(=O)N(CC4CC4)C[C@@]3(C(=O)O)C2)o1`, -6.91%; that for `COc1cc2nc(NCc3ccc(C)nc3)nc(N)c2cc1OC`, -17.5%. On to `O=C(NCCc1ccccc1)N1C[C@H]2C[C@H](C(=O)N3CCCC3)[C@@H](C1)O2`, for which the Percent Effect was -28.3%. Take `NC(=O)c1ccccc1-n1cc(-c2cccc(C(=O)O)c2)cn1`: the Percent Effect turned out to be 61.5%. On to `CN(C)[C@@H]1CN(C(=O)Cc2cccs2)[C@@H]2CCCO[C@H]12`, for which the Percent Effect is -8.31%. As for `O=C([C@@H]1COC[C@H]2CN(c3ccncn3)C[C@H]21)N1CCCCO1`, the Percent Effect is -30%. As to `COc1cccc(-c2cc(NCCN(C)C)nc3[nH]ccc23)n1`, the Percent Effect worked out at 7.82%. Consider `O=C(Cc1cccc(F)c1)N1CCc2ncnc(NC3CCC3)c2CC1`, for which the Percent Effect is -11.9%.

As for `CN1CCCN(c2nccc(-c3c[nH]c4ccc(Br)cc34)n2)CC1`, the Percent Effect worked out at -2.62%. In the case of `COCCN1C[C@H]2[C@@H](C1)N(C(=O)CCc1ccccc1)CC[C@H]2OC`, the Percent Effect was -5.76%. In the case of `Cc1csc(CNc2cnc3c(c2)c(C)nn3C)n1`, the Percent Effect turned out to be 54.4%.

In the case of `CC(C)N1C(=O)CO[C@H]2CCN(C(=O)c3ccc4c(c3)CCC4)CC[C@@H]21`, the Percent Effect was 13%. In the case of `CNc1cncc(C2CCCN2c2cc(C)ncn2)n1` (centres undefined), the Percent Effect was found to be 55%.

On to `COCCNC(=O)c1nc(-c2cn(C)cn2)n2ccccc12`, for which the Percent Effect was 21.3%.

As for `Cc1nnc(N2C[C@@H]3CCCO[C@@H]3[C@H](N(C)C)C2)s1`, the Percent Effect is 26.3%.

As for `CSc1ccc2cc(CN(C)CCc3cn[nH]c3)c(=O)[nH]c2c1`, the Percent Effect is -13.1%. The figure for `CS(=O)(=O)CC(=O)N1C[C@H]2CCC[C@@]2(COCc2ccncc2)C1` is -8.5%; for `CC1(NC(=O)Cc2csc(C(C)(C)C)n2)CCS(=O)(=O)C1` (centres undefined) it is -0.313%; for `O=c1ccc2c(n1Cc1ccncc1)CCN(Cc1ccoc1)CC2` it is 6.04%. As for `O=C(c1cccnc1)N1CCc2ncnc(N3CCOCC3)c2CC1`, the Percent Effect is -1.96%. In the case of `Cc1cccc(CNc2cncc(-n3cccn3)n2)c1`, the Percent Effect was -60.2%. For `Cc1nc2c(c(N(C)C)n1)CCN(C(=O)c1ccc(N)nc1)C2`, the Percent Effect is -0.177%. As for `CC(NC(=O)NCC(C)(C)C(N)=O)c1nc(-c2ccccc2)cs1` (centres undefined), the Percent Effect was found to be 55.9%. As for `CN(C)c1nccc(-c2c[nH][nH]c2=O)n1`, the Percent Effect was found to be 51.4%. As to `O=S1(=O)C[C@@H]2[C@H](C1)N(Cc1ncc[nH]1)CCN2Cc1cccnc1`, the Percent Effect was -6.48%.

As to `COCCN1C[C@H]2CC[C@@H]1CN(Cc1nc3ccccc3n1C)C2`, the Percent Effect was -34.6%. On to `O=C1CC(c2ccc(O)cc2)c2sc(C(=O)O)c(-c3ccccc3)c2N1` (centres undefined), for which the Percent Effect is -18.2%. Turning to `O=C1CO[C@H]2CN(C3CCOCC3)C[C@H]2N1Cc1ccncc1`, the Percent Effect was -35.6%. In the case of `O=C(NCc1ccco1)[C@H]1C[C@H]2OCC[C@H]2N(C(=O)c2ccnnc2)C1`, the Percent Effect was -21.2%. For `Cn1cc(N2C(=O)CC[C@@H]3[C@H]2CCN3Cc2cccc(C#N)c2)cn1`, the Percent Effect stood at -11.3%. In the case of `O=C1CC(c2ccco2)c2sc(C(=O)O)c(-c3ccccc3)c2N1` (centres undefined), the Percent Effect is 65.6%. Take `CC(=O)N1CC[C@H]2OCC[C@@]2(C(=O)NCCc2ccccn2)C1`: the Percent Effect is -18.1%. `CN(C)C[C@@H]1CN(C(=O)c2cc(F)ccc2F)C[C@@H]1CO`: the Percent Effect was -27.8%. With `O=C(CC1CC1)N1C[C@H]2CN(CC3CC3)C(=O)[C@H]2C1`, the Percent Effect was -22.1%. The figure for `Cc1ccc(CN2CC[C@@]3(O)CCN(S(=O)(=O)N(C)C)C[C@H]3C2)cc1C` is -28.6%; for `CC(=O)N1CCS(=O)(=O)[C@@H]2CCN(CC(C)C)CC[C@@H]21` it is -16.8%; for `Cc1noc(C)c1CN1C[C@@H]2COC[C@@H](C(=O)N3CCCCO3)[C@@H]2C1` it is 6.29%.

`O=C(c1cc2c([nH]c1=O)CCC2)N1CCCC1c1ccc(F)cc1` (centres undefined): the Percent Effect is -4.09%. Take `CNC(=O)c1cc2c(nc1NCC(C)C)CCN(c1ccncn1)CC2`: the Percent Effect is 94.4%. As for `Cc1nc(C(=O)N(C)CC(F)(F)C(F)(F)F)c2ccccn12`, the Percent Effect was found to be 132%. For the molecule `O=c1[nH]c(NCCO)nc2c1C1(CCCCC1)Cc1ccccc1-2`, the Percent Effect is -23%. The figure for `CC(C)N1Cc2cccc(NCC(=O)N(C)C)c2C1` is -31.9%. Consider `CN(CCc1cccs1)C(=O)Nc1ccc2c(c1)C(=O)N(C)CC2`, for which the Percent Effect was 31.9%. The result for `COc1ccccc1N1CCC(CNS(=O)(=O)c2c(C)nn(C)c2C)C1` (centres undefined) reads 0.665%. The figure for `CN(C)C(=O)COCC1C[C@@H]2OCCN(Cc3ccco3)[C@H]2C1` (some centres undefined) is -27.3%; for `Cc1cc(CN(C)C(=O)c2ccc(N(C)C)nc2)no1` it is -10.8%. On to `CC(=O)c1ccc(Nc2nc(N)nc3c2nc(C)n3C)cc1`, for which the Percent Effect is 2.22%.

For `Cn1cc(C2CCCN2C(=O)Cn2c(=O)oc3ccccc32)cn1` (centres undefined), the Percent Effect was -24.9%. Regarding `O=C(C1CCCCC1)N1C[C@H]2CNC[C@H]2C1`, the Percent Effect was -22.2%.

With `COc1cccc(-c2cc(NCCO)nc3[nH]ccc23)n1`, the Percent Effect is 7.17%.

On to `Cn1cncc1-c1nnc([C@H]2CCN(Cc3cccnc3)C2)o1`, for which the Percent Effect is -26%.

Consider `CNC(=O)c1cc2c(nc1NCC1CC1)CCN(S(=O)(=O)C1CC1)CC2`, for which the Percent Effect is -32.9%. Consider `O=C1CC(NCc2cnc(C3CCCCC3)nc2)CN1c1ccccc1` (centres undefined), for which the Percent Effect is -18%. As for `CC(C)(C)OC(=O)N1CCCCC1C(=O)NCc1cc[nH]n1` (centres undefined), the Percent Effect was -18.2%.

`CC(=O)N1N=C(c2ccco2)OC1C(=O)NCCc1ccc(O)cc1` (centres undefined): the Percent Effect is 8.81%. In the case of `CCN1CCC(NC(=O)Cc2csc(C(C)(C)C)n2)CC1`, the Percent Effect is -28.7%. Consider `Cc1ccc(N2CCO[C@H]3CN(Cc4cc(C)on4)CC[C@H]3C2=O)cn1`, for which the Percent Effect was -3.21%. `O=c1ccc2c(n1CC1CCOCC1)CCN(Cc1ccoc1)CC2`: the Percent Effect worked out at 52.6%. With `CCOCC1CN(C(=O)c2cccs2)Cc2cnn(CC3CC3)c21` (centres undefined), the Percent Effect amounted to 80.6%. The figure for `Cc1cc(CN2CC[C@@H]3O[C@@H](c4nnc(C)o4)C[C@H]3C2)no1` is -7.21%; for `O=C(NCC1CC1)[C@H]1C[C@@H]2CCN(Cc3nccs3)C[C@@H]2O1` it is -42.1%. As to `O=C([C@@H]1C[C@@H]2CCN(Cc3ccccn3)C[C@H]2O1)N1CCCO1`, the Percent Effect was -7.04%. The result for `Cc1c(C(=O)N2CCS(=O)(=O)CC2)nnn1-c1ccc2ncccc2c1` reads -29.1%; that for `O=S(=O)(c1c(N2CCCC2)ccc2nonc12)N1CCCC1`, 32.4%; that for `CCS(=O)(=O)N1C[C@H](c2nc(C)no2)C[C@H]2OCC[C@H]21`, 5.36%.

In the case of `CNC(=O)N1CC[C@@H]2CN(Cc3cccc(OC)c3)S(=O)(=O)[C@@H]2CC1`, the Percent Effect was -16.2%.

Consider `COc1cc2nc(NCc3scnc3C)nc(N)c2cc1OC`, for which the Percent Effect was 12.1%. As to `CN(C)C(=O)c1cc2c(nc1NCC1CC1)CCN(CC1CC1)CC2`, the Percent Effect was -12.7%. Consider `Cc1noc(C)c1CN1C[C@@H]2CN(C(=O)c3cnccn3)C[C@@H]2C1`, for which the Percent Effect was -42.1%. As to `Cc1csc2ncc(-c3ccnc(N4CCCN(C)CC4)n3)c(=O)n12`, the Percent Effect was 37.9%. Turning to `CC(=O)c1ccc(N2CCC(CO)(CCOc3ccccc3)CC2)nc1`, the Percent Effect is 8.13%. As to `CCCOc1ccc(Cl)cc1CNc1ncnc2oc(C)nc12`, the Percent Effect came out at 78.9%. Turning to `Cn1ccc(C(=O)NC2CCN(c3ncccn3)CC2)cc1=O`, the Percent Effect was determined as 71.3%. Take `CC(NC(=O)CN(C)S(C)(=O)=O)c1nnc2n1CCCCC2` (centres undefined): the Percent Effect came out at 76.2%.

`CC(C)c1cc(N2CCC(N)CC2)n2nccc2n1`: the Percent Effect was found to be 61.4%. On to `CN(C)C(=O)N1C[C@@H]2CC[C@H](C1)N(C(=O)CCCn1cncn1)C2`, for which the Percent Effect is -5.92%.

Regarding `O=C(O)c1csc(S(=O)(=O)Nc2cccc(OC(F)F)c2)c1`, the Percent Effect came out at 24.7%. On to `O=C1C[C@H]2[C@H](CCN2C(=O)c2cc[nH]n2)N1Cc1cccnc1`, for which the Percent Effect was -24.8%. Regarding `CC(=O)N1[C@@H](C(=O)NCC2CC2)C[C@@H]2CN(Cc3ccco3)C[C@@H]21`, the Percent Effect is -5.84%.

On to `c1ccc(OCC2C[C@@H]3[C@@H](C2)OCCN3CC2CCOCC2)nc1` (some centres undefined), for which the Percent Effect was -0.0246%. For `Cc1nc(CNC(=O)NC(C)c2ccc3c(c2)OCCCO3)cs1` (centres undefined), the Percent Effect was -3.62%. The result for `CC1(NC(=O)Cc2csc(-c3ccccc3Cl)n2)CCS(=O)(=O)C1` (centres undefined) reads -7.78%; that for `Cn1cnc(-c2nc(C(=O)NCCN3CCOCC3)c3ccccn23)c1`, 141%; that for `CC(C)c1n[nH]c(C(=O)Nc2ccccn2)c1Br`, -9.25%. Turning to `OCCCN1CCCC1c1nc(Cc2ccc(F)cc2)no1` (centres undefined), the Percent Effect is 11.8%. The result for `CCOc1cc(/C=C/c2ncc(C(=O)O)s2)cc(Br)c1OC` reads 17.1%; that for `CN(C)C[C@H]1OC[C@@H]2CN(C(=O)NCc3cccnc3)CC[C@@H]21`, 1.8%. In the case of `O=C(c1cscn1)N1CC[C@H]2[C@@H]1CCC(=O)N2c1ccccc1`, the Percent Effect was -9.46%. The figure for `CCc1nnc(CNc2ccc(CC(=O)N3CCSCC3)cc2)o1` is 5.6%. The figure for `O=C(NCc1ccc2c(c1)OCCO2)N1CCC(CO)CC1` is 52.7%. Turning to `Cc1noc([C@]23COC[C@H]2CN(S(=O)(=O)N(C)C)C3)n1`, the Percent Effect is -30.1%. For the molecule `O=C(c1cnco1)N1C[C@@H]2CC[C@H](Oc3ccccc3F)[C@@H]2C1`, the Percent Effect was 6.58%. As for `Cc1cc(-c2cnc(NC3CCCC3)nc2-c2ccco2)on1`, the Percent Effect was determined as 27.1%. Consider `CC(C)N(CC(N)=O)C(=O)c1cnc(-c2ccc3c(c2)OCO3)s1`, for which the Percent Effect was found to be 71.9%. The figure for `Cc1cnc(C(=O)N2C[C@H]3CN(Cc4cccnc4)C[C@H]3C2)cn1` is -17.6%; for `O=C(c1ccco1)N1C[C@H]2CN(Cc3cccc(F)c3)C(=O)[C@H]2C1` it is -4.13%.

For `CN1C(=O)[C@H]2CC[C@@H]1CN(c1ncnc3ccsc13)C2`, the Percent Effect came out at 38.1%.

`O=C(O)c1cn(-c2ccccn2)c(=O)c2ccccc12`: the Percent Effect was determined as 57%. As to `CC(=O)N1C[C@H]2CN(CC3CC3)C(=O)[C@H]2C1`, the Percent Effect worked out at -18.6%. The figure for `O=C(c1cnccn1)N1C[C@@H]2CC[C@H](C1)N(S(=O)(=O)c1cccnc1)C2` is 56.1%; for `Cc1cccc(CN2C[C@@H]3CN(C(=O)c4ccco4)C[C@@H]3C2=O)c1` it is -32.5%. The figure for `CCOc1cccc(CNc2cncc(-n3cccn3)n2)c1` is -63.1%; for `COCCN1CC(=O)N2CC[C@@H](O)C[C@H]2C1=O` it is 7.83%; for `Cn1cc(-c2ccnc(NCC3CC3)n2)cn1` it is -14.8%.
